Compound activity from PubChem.
aSyn UTR act – Activators working through SNCA 5'UTR binding (MLPCN). alpha-synuclein 5'UTR reporter, activators screen. activity score, % (tested at 7.5 µM), hits read low. 300,000 compounds, 7.1% hits; in the data active = activity score below about -60%
The depositor's hits bear a star. Only a sample is shown.

SMILES	aSyn UTR act
O=C(N/N=C/C(Br)=C/c1ccccc1)C(O)c1ccccc1 (stereo not given)	-74.3*
Cn1ccnc1SCC(=O)c1c[nH]c2ccccc12	-160.0*
O=C(Nc1cccc(Cl)c1)N1CCc2ccccc2C1	-185.4*
C(=C\c1ccccn1)/c1cccnc1	-75.6*
CC(C)Oc1cccc(C(=O)Nc2ccc(N3CCN(C)CC3)cc2)c1	-75.6*
Cc1cc2c(C)nc(-c3ccccc3)nc2o1	-167.3*
Nc1nc(-c2cc(-c3ccccc3)no2)cs1	-173.6*
COc1ccccc1NC(=O)Nc1ccc(F)c(F)c1	-66.1*
C/C(N)=C(/C#N)C(=O)CSc1nnc(-c2ccc(OC(F)F)cc2)o1	-204.3*
Cc1cccc(/C=N/NC(=O)Cc2cccs2)c1	-73.8*
CC(=O)OCC1OC(n2cc(F)c(=O)[nH]c2=O)C(OC(C)=O)C1OC(C)=O (stereo not given)	-180.8*
CC(C)Sc1nc(NCc2ccco2)c2c3c(sc2n1)COC(C)(C)C3	-84.9*
Cc1cc(NC(=O)C(Cl)c2ccccc2)no1 (stereo not given)	-74.0*
Cc1cccc2c1cnn2C(=O)Nc1cc(F)ccc1F	-177.7*
Cc1cc(-c2nc(-c3ccncc3)no2)ccc1[N+](=O)[O-]	-165.5*
O=C(CCSc1ccccn1)Nc1ccc(Br)cc1	-152.9*
O=C(CCCCl)Nc1nc(-c2ccc3c(c2)OCCO3)cs1	-116.9*
O=C(CSc1nc2ccccc2[nH]1)c1ccc2c(c1)OCO2	-139.9*
Cc1ccc(C)c(NC(=O)c2cnn(-c3ccccc3)c2C)c1	-81.4*
C=CCn1c(COc2ccc(OC)cc2)nc2ccccc21	-74.6*
Cc1snc2sc(C(=O)c3ccc(F)cc3)c(N)c12	-95.7*
Cc1ccc(C(=O)N/N=c2\sc3ccccc3n2C)cc1	-61.8*
Cc1ccc2nc(-c3sc4nc(C)cc(C)c4c3N)[nH]c2c1	-63.2*
Cc1ccc(N=Nc2c(N)n[nH]c2N)cc1	-93.1*
O=C(N/N=C/c1sc(=O)n(-c2ccccc2)c1Cl)c1ccccc1	-83.9*
SMILES	aSyn UTR act
CCOCC(=O)Nc1ccc(Br)c(C)c1	-120.4*
CNc1nc(-c2ccc3c(c2)CCN3C(=O)c2ccccc2C)cs1	-88.0*
O=C(Oc1ccc2c(c1)OCO2)c1ccc(F)cc1Cl	-176.2*
O=C(Cn1cnc2ccccc2c1=O)c1ccccc1	-80.4*
C/C(NC(=O)c1cccc(F)c1)=C1/C(=O)C[C@@H]2[C@H]1C2(C)C	-183.4*
COc1ncccc1-c1nnn(-c2ccc(Cl)nc2)n1	-74.0*
O=C(N/N=C/c1cccs1)c1cc(-c2ccncc2)nc2ccccc12	61.9
COc1ccc(CNC(=O)NC2CCCCC2)cc1	-79.6*
CNC(=S)Nc1ccc(-c2nc3ccc(C)cc3s2)cc1	-90.6*
C(=N\Nc1nc2ccccc2[nH]1)/c1ccccc1	-175.1*
O=C(Nc1ccccc1)ON=C1CCCC1	-82.2*
COC(=O)c1ccccc1NC1=C/C(=N\S(=O)(=O)c2cccs2)c2ccccc2C1=O	-90.6*
CC(Cc1ccco1)NC(=O)c1ccc(C(F)(F)F)cc1 (stereo not given)	-68.8*
COc1cc(/C=C/c2nc3ccccc3c(=O)[nH]2)cc(OC)c1OC	-83.8*
COc1cc2c(cc1NC(=O)CSc1ccccn1)oc1ccccc12	-280.7*
C=CCC1(CC=C)CCCN1C(=O)C1CCC(=O)N(CCc2ccccc2)C1 (stereo not given)	-180.7*
O=c1c2c(nc3c(-c4ccc(Cl)cc4)c[nH]n13)CCCC2	66.0
Cc1cc(C(=O)COC(=O)c2ccc(O)cc2)c(C)n1-c1ccccc1F	-78.2*
CC1CCC/C(=N\Nc2ccc(Cl)c(C(=O)O)c2)C1 (stereo not given)	-98.5*
Cc1ccc(C(=O)COC(=O)c2cccs2)cc1	-114.5*
CCSc1ncc(/C=N/Nc2ccc(Cl)cc2)n1C	-180.5*
O=C(Nc1nccs1)c1ccc(-c2ccc(F)cc2)o1	-260.2*
COCn1c(-c2ccc(OC)cc2)nc2ccccc21	-191.9*
O=C(OCc1ccccc1F)c1ccc2c(c1)-c1ccccc1C2=O	-121.2*
CC(C)Oc1cccc(C(=O)NC(=S)Nc2ccccc2)c1	-89.6*
SMILES	aSyn UTR act
O=C(NCCc1c[nH]c2ccccc12)c1cc(Cl)c2c(c1)OCO2	-110.0*
O=C(Nc1ccc2c(c1)OCO2)Nc1ccc(Br)cn1	-156.5*
COc1ccc(NC(=O)Nc2nnc(C(C)C)s2)cc1	-134.9*
N/C(=N\OC(=O)c1ccc(Cl)cc1)c1ccccn1	62.5
Clc1ccccc1-c1nc2ccccc2[nH]1	-112.9*
COc1ccc(CNc2ncc(-c3ccc(F)cc3)n2C)c2ccccc12	65.1
Cc1ccc2nc(NC(=O)COC(=O)c3ccccn3)sc2c1	-108.7*
COc1ccccc1C(=O)NNC(=S)NC(=O)c1cc(OC)c(OC)c(OC)c1	72.5
COCCNc1c(-c2ccc(O)cc2)nc2ccc(Cl)cn12	-69.0*
CC(C)Sc1nnc(Nc2ccccc2)s1	-178.3*
CC(C)c1ccc(OCc2ccc(C(=O)N(C)C)o2)cc1	-171.2*
O=C(NCCSc1ccccc1)c1cncc(Br)c1	-132.2*
O=C(Nc1ccccn1)c1cccs1	-113.4*
Cc1cccc(NC(=O)C2COc3ccccc3O2)c1 (stereo not given)	-114.8*
O=C(/C=C/c1ccc2c(c1)OCO2)Nc1nncs1	-115.1*
Cc1ccc2cc(C#N)c(SCC(=O)N3CCCC3)nc2c1	-81.3*
Nc1c(-c2cccc(Cl)c2)cnn1-c1ccccc1	-121.9*
Nc1c(C(=O)c2ccc(Cl)cc2)sc2nc3c(cc12)CCC3	-107.8*
CCOC(=O)c1cnc(-n2nc(C)cc2C)nc1NNc1ncc(-c2ccccc2)cn1	82.5
Cc1ccc2oc3nc(C)c(C(=O)O)cc3c(=O)c2c1	-102.6*
CCCS(=O)(=O)NCc1cn2c(C)csc2n1	-112.3*
Cc1c(C(=O)Nc2ccc3c(c2)OCO3)oc2ccccc12	-136.6*
C/C(=C\C(=O)Nc1cc(C)on1)c1ccccc1	-110.2*
Nc1nc(COc2ccc3ccccc3c2)cs1	-78.9*
Cc1nc2ccc(-c3nc4ccccc4[nH]3)cc2[nH]1	-120.3*
SMILES	aSyn UTR act
CCSc1nnc(-c2ccc(Cl)cc2Cl)o1	-259.9*
CN(C)/C=N/c1nc(-c2ccc3c(c2)OCO3)cs1	-171.2*
Cc1ccc(-c2csc(NC(=O)COC(=O)c3cccc(S(=O)(=O)N4CCOCC4)c3)n2)cc1	-92.8*
O=C(Nc1ccccc1C(=O)Nc1nnc(C(F)(F)F)s1)c1ccccc1	58.5
Cc1ccc(-c2nnc(-c3cccc(NC(=O)c4cccs4)c3)o2)cc1	-94.0*
COc1ccc(NC(=S)Nc2ccccn2)c(OC)c1	-152.7*
COc1ccc(C(=O)NN/C(=N/S(=O)(=O)c2ccc(C)cc2)c2ccccc2)cc1	-80.9*
O=C(O)c1ccc(-c2noc(-c3cccc(C(F)(F)F)c3)n2)cc1	-82.6*
CC1SCC(NC(=O)c2ccccc2Cl)CS1 (stereo not given)	-101.6*
COc1ccc(NC(=S)NC(=O)c2ccc(Br)o2)cc1	-106.9*
COCC(=O)Nc1c(C(=O)Nc2ccc3c(c2)OCO3)oc2ccccc12	-116.7*
N/C(=N\OC(=O)c1cccs1)c1ccc(Cl)cc1	-104.0*
COc1ccc(-n2ncc3c(SCC(=O)N4CCN(c5ccccc5OC)CC4)ncnc32)cc1	-74.0*
Cc1nn(C)cc1CNC(=O)Nc1cccc(Cl)c1	-168.9*
COc1ccc(-c2nnc(SCc3ccccc3)n2N)cc1	-142.4*
O=C1CCC/C(=N\NC(=O)c2ccc(COc3ccccc3-c3ccccc3)cc2)C1	-71.2*
COc1ccc(/C=N/NC(=O)CCn2cnc(-c3ccccc3)c2-c2ccccc2)cc1	55.9
O=C(NCc1ccco1)c1sc2ccccc2c1Cl	-114.2*
Cc1ccc(-c2nnc(-c3cccnc3)o2)cc1	-113.1*
